# Results reported in article PMC7862700, “An all-to-all approach to the identification of sequence-specific readers for epigenetic DNA modifications on cytosine”.
# How the values were obtained:
# Assay in all cases: DAPPL (digital affinity profiling via proximity ligation, sequencing); 10 mM Tris-HCl pH 7.5, 50 mM NaCl, 1 mM DTT, 4% glycerol, room temperature, 30 min; GST-TFs on glutathione beads, 16-mer random dsDNA library, 0.1% formaldehyde crosslink after washing; high values mean tight binding
# FLI1 = target: T1, FLI1 (Homo sapiens, UniProt Q01543 1-452); details: protein: recombinant; tags: N-terminal GST; dsDNA, one strand shown
# T1 sequence: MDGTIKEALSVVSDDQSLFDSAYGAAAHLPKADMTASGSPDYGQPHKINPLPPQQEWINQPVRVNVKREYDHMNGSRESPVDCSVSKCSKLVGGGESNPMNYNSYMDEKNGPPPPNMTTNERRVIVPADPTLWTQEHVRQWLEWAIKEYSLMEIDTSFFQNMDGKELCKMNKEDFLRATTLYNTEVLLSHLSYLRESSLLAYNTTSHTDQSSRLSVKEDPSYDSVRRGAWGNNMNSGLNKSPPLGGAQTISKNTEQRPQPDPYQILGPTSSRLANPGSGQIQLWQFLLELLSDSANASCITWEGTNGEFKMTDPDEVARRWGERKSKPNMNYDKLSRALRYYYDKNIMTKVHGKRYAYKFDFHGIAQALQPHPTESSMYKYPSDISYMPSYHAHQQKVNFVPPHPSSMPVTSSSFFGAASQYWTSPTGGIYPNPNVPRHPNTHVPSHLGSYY
# Summary of the method: (§1)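 Human transcription factors fused to GST were expressed in yeast, captured on glutathione beads, given DNA barcodes and pooled with a GST-only negative control. Pools were incubated with 200 nmole of a 16-mer random double-stranded DNA library in Tris/NaCl/DTT/glycerol buffer at room temperature for 30 min. They were then washed, crosslinked with 0.1% formaldehyde, proximity-ligated (BsaI/T4 ligase, 1 h, 37 °C), PCR-amplified and sequenced on an Illumina NextSeq500. Binding signal is each 6-mer's read frequency for a factor divided by its frequency for the GST control.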
# ELK1 = target: T2, ELK1 (Homo sapiens, UniProt P19419 1-428); details: protein: recombinant; tags: N-terminal GST; dsDNA, one strand shown
# T2 sequence: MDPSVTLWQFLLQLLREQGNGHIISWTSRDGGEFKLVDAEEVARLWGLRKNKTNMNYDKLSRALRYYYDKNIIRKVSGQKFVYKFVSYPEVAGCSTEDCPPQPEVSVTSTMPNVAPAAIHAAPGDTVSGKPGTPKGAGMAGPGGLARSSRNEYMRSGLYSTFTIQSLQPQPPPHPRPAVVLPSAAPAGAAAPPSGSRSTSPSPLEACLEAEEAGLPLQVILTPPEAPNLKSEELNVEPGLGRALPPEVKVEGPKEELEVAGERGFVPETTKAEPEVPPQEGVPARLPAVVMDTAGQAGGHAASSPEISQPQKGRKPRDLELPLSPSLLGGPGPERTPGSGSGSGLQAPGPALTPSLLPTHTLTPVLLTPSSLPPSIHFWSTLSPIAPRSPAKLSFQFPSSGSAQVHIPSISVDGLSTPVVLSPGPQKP
# Summary of the method: as §1
# GABPA = target: T3, GABPA (Homo sapiens, UniProt Q06546 1-454); details: protein: recombinant; tags: N-terminal GST; dsDNA, one strand shown
# T3 sequence: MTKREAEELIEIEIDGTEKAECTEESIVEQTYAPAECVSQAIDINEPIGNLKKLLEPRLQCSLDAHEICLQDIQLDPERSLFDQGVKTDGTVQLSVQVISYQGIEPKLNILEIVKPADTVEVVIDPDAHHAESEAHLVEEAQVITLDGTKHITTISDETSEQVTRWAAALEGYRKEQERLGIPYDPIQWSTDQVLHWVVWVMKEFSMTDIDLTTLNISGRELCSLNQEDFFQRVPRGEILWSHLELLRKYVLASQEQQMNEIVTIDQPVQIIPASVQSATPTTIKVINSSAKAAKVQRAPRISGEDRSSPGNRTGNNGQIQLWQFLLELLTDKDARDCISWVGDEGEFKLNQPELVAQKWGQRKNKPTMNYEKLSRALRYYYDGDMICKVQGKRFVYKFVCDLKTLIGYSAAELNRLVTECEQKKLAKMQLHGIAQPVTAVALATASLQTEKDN
# Summary of the method: as §1
# ERG = target: T4, ERG (Homo sapiens, UniProt P11308 1-479); details: protein: recombinant; tags: N-terminal GST; dsDNA, one strand shown
# T4 sequence: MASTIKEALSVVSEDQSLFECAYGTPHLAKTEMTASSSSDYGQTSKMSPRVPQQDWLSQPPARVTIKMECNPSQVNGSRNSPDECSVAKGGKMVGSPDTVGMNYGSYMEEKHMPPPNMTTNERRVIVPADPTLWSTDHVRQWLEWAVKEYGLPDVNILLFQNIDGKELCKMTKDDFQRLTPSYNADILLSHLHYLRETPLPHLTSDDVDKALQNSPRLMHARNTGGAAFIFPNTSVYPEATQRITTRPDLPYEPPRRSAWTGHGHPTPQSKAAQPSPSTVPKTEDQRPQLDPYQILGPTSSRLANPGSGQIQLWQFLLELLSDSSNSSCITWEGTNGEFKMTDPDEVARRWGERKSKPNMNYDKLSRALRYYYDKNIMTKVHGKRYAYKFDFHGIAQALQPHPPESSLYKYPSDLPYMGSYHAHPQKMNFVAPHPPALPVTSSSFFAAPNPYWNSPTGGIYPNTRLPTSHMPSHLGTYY
# Summary of the method: as §1
# ELF1 = ELF1 (Homo sapiens, UniProt P32519 1-619); details: protein: recombinant; tags: N-terminal GST; dsDNA, one strand shown
# Chain of ELF1 (P32519 whole entry): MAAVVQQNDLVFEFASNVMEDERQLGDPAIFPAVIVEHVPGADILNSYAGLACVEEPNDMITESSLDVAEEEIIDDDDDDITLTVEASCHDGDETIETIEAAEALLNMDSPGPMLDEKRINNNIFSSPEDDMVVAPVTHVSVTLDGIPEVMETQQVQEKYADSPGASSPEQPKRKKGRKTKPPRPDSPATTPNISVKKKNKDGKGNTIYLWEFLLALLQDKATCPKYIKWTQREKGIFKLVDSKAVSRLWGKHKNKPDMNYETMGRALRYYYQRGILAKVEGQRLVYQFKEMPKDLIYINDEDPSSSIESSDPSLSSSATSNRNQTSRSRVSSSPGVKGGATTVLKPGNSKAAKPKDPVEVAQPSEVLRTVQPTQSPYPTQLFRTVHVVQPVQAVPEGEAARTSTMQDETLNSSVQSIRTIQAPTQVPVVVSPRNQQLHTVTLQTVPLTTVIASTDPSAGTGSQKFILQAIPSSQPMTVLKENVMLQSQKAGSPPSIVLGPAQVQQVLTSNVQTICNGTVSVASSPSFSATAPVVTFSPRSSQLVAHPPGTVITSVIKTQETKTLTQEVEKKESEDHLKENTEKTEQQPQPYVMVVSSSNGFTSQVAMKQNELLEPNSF
# Summary of the method: as §1
# EHF = target: T5, EHF (Homo sapiens, UniProt Q9NZC4 1-300); details: protein: recombinant; tags: N-terminal GST; dsDNA, one strand shown
# T5 sequence: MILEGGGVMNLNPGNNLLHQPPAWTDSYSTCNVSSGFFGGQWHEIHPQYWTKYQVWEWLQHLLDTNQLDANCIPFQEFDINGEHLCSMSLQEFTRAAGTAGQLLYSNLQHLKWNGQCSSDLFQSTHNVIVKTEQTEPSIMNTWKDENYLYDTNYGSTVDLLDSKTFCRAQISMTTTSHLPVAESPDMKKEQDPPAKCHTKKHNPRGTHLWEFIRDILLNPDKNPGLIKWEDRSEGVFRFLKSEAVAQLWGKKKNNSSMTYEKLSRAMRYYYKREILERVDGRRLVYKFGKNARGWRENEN
# Summary of the method: as §1
# SPI1 = SPI1 (Homo sapiens, UniProt P17947 1-270); details: protein: recombinant; tags: N-terminal GST; dsDNA, one strand shown
# Summary of the method: as §1
# SPIB = SPIB (Homo sapiens, UniProt Q01892 1-262); details: protein: recombinant; tags: N-terminal GST; dsDNA, one strand shown
# Chain of SPIB (Q01892 whole entry): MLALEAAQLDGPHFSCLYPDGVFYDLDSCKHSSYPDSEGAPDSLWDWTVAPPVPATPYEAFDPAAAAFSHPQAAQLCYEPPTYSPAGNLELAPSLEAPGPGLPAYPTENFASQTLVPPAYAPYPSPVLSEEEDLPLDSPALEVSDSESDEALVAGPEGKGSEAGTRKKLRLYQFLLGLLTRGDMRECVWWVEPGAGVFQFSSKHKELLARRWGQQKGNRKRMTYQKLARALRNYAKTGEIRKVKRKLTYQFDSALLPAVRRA
# Summary of the method: as §1
# ELK3 = target: T6, ELK3 (Homo sapiens, UniProt P41970 1-407); details: protein: recombinant; tags: N-terminal GST; dsDNA, one strand shown
# T6 sequence: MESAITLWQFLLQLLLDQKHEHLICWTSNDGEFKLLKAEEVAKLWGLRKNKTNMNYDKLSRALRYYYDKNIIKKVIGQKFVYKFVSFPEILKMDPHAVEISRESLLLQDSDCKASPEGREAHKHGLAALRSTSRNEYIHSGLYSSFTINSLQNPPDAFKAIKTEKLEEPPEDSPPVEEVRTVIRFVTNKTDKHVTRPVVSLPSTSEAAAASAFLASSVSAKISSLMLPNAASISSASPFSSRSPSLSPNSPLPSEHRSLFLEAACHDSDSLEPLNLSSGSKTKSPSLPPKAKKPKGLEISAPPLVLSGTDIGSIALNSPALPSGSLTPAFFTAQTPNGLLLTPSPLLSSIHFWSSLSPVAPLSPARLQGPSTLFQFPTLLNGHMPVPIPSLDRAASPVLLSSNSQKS
# Summary of the method: as §1
# FEV = target: T7, FEV (Homo sapiens, UniProt Q99581 1-238); details: protein: recombinant; tags: N-terminal GST; dsDNA, one strand shown
# T7 sequence: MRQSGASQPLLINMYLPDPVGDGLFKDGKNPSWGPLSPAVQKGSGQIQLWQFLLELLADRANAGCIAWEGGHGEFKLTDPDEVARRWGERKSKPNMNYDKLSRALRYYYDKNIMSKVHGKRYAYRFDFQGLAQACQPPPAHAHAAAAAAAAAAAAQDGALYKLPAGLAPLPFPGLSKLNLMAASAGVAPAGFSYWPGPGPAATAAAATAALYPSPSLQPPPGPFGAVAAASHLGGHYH
# Summary of the method: as §1
# ETV5 = ETV5 (Homo sapiens, UniProt P41161 1-510); details: protein: recombinant; tags: N-terminal GST; dsDNA, one strand shown
# Chain of ETV5 (P41161 whole entry): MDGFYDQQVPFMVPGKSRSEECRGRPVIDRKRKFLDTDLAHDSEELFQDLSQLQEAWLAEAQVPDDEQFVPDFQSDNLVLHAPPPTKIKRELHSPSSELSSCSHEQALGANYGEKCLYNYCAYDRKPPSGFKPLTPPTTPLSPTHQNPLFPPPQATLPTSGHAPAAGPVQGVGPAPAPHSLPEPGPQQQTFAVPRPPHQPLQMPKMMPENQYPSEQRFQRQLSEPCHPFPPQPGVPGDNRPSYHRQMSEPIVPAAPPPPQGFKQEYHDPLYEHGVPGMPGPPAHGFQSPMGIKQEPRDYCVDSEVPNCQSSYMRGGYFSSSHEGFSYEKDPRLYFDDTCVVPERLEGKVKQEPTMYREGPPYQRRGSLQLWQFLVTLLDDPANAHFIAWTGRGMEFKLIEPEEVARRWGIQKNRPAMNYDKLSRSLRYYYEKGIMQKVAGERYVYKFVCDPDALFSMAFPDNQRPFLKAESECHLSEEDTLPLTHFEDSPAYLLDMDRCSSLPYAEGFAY
# Summary of the method: as §1
# HSF1 = HSF1 (Homo sapiens, UniProt Q00613 1-529); details: protein: recombinant; tags: N-terminal GST; chain copies: 3; dsDNA, one strand shown
# Chain of HSF1 (Q00613 whole entry): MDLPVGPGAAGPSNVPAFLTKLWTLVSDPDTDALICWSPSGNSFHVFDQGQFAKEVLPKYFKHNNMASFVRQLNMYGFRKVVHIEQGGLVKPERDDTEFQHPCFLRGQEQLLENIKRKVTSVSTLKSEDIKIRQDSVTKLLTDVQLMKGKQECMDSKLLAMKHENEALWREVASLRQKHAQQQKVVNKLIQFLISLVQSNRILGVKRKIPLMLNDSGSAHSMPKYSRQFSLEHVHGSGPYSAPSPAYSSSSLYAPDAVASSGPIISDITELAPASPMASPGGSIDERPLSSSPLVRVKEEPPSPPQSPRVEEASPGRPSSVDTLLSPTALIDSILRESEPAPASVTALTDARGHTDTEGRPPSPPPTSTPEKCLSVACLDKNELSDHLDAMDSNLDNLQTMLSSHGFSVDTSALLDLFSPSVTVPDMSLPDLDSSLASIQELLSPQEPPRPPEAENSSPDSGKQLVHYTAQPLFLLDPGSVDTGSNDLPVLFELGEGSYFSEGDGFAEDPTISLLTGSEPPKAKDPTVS
# Summary of the method: as §1
# SPIC = target: T8, SPIC (Homo sapiens, UniProt Q8N5J4 1-248); details: protein: recombinant; tags: N-terminal GST; dsDNA, one strand shown
# T8 sequence: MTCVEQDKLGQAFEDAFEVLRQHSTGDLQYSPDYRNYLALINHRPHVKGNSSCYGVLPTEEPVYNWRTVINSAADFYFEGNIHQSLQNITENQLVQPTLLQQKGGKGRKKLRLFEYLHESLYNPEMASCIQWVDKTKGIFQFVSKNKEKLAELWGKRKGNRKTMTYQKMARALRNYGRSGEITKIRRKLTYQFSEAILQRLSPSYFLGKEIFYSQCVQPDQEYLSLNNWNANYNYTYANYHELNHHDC
# Summary of the method: as §1
# ELF4 = ELF4 (Homo sapiens, UniProt Q99607 1-663); details: protein: recombinant; tags: N-terminal GST; dsDNA, one strand shown
# Chain of ELF4 (Q99607 whole entry): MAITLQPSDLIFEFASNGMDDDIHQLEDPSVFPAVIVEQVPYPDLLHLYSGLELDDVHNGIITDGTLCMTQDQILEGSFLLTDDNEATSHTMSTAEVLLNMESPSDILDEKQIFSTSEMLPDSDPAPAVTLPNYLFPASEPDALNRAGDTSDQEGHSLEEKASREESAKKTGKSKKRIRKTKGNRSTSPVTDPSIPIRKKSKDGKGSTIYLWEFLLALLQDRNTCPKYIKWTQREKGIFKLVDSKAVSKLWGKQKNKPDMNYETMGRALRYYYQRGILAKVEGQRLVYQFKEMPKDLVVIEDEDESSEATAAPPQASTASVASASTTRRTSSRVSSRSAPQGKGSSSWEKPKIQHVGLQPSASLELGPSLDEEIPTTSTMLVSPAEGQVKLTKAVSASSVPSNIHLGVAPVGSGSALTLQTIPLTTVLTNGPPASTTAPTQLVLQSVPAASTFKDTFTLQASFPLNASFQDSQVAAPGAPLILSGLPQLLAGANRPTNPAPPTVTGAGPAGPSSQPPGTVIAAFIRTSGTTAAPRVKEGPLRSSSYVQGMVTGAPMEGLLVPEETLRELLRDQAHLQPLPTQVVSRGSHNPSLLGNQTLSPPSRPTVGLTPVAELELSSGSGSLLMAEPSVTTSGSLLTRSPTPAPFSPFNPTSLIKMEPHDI
# Summary of the method: as §1
# ELK4 = target: T9, ELK4 (Homo sapiens, UniProt P28324-2 1-405); details: protein: recombinant; tags: N-terminal GST; dsDNA, one strand shown
# T9 sequence: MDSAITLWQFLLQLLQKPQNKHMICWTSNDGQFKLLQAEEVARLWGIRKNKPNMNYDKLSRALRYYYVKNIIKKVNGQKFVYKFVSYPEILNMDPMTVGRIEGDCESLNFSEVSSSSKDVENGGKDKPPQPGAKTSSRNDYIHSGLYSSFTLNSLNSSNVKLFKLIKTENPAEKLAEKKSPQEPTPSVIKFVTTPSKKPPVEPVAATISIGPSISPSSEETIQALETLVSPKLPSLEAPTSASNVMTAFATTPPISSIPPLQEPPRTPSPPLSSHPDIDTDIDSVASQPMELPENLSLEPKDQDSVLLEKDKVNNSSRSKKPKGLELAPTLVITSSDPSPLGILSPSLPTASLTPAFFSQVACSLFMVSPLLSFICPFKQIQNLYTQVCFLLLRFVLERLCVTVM
# Summary of the method: as §1
# ETV2 = target: T10, ETV2 (Homo sapiens, UniProt O00321 1-342); details: protein: recombinant; tags: N-terminal GST; dsDNA, one strand shown
# T10 sequence: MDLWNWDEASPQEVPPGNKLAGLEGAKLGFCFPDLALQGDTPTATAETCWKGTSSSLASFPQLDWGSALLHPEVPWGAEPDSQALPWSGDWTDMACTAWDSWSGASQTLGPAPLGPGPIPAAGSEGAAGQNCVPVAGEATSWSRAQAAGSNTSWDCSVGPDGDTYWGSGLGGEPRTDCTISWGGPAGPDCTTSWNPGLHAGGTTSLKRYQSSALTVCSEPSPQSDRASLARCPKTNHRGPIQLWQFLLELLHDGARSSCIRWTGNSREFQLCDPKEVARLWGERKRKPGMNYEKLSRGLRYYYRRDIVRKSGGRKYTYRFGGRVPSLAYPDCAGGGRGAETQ
# Summary of the method: as §1
# ELF3 = target: T11, ELF3 (Homo sapiens, UniProt P78545 1-371); details: protein: recombinant; tags: N-terminal GST; dsDNA, one strand shown
# T11 sequence: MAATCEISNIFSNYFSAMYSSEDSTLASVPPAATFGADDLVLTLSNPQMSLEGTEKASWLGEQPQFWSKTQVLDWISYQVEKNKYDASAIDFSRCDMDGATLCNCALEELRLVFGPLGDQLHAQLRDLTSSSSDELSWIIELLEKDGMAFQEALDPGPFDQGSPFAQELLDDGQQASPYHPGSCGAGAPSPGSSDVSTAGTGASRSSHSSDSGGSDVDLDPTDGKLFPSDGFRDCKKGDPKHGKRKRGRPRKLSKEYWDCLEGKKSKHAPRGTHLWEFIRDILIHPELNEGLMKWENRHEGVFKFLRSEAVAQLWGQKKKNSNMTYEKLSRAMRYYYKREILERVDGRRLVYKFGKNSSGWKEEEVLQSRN
# Summary of the method: as §1
# CRX = CRX (Homo sapiens, UniProt O43186 1-299); details: protein: recombinant; tags: N-terminal GST; dsDNA, one strand shown
# Chain of CRX (O43186 whole entry): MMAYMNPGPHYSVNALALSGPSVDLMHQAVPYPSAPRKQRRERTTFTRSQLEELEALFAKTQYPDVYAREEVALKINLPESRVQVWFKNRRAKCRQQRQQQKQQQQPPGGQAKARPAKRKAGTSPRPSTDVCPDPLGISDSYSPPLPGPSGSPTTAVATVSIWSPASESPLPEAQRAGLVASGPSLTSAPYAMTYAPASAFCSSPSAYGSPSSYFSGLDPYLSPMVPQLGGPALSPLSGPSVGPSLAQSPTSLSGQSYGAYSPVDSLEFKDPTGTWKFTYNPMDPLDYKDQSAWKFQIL
# Summary of the method: as §1
# ETV1 = ETV1 (Homo sapiens, UniProt P50549 1-477); details: protein: recombinant; tags: N-terminal GST; dsDNA, one strand shown
# Chain of ETV1 (P50549 whole entry): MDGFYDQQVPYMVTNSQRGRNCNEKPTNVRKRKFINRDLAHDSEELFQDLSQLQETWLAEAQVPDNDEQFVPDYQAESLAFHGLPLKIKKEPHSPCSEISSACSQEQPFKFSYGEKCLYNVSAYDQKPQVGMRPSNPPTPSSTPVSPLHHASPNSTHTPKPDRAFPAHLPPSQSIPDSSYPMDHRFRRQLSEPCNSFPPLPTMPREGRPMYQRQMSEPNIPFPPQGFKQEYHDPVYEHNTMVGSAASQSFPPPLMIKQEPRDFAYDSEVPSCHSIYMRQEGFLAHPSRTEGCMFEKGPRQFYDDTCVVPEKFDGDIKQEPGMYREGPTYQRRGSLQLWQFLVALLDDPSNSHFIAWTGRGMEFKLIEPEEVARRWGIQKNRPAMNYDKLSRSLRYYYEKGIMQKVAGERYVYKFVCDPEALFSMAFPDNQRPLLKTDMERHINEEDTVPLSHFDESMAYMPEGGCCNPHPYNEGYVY
# Summary of the method: as §1
sequence,measurement,setting,value
CTCTAG,binding signal,FLI1,"1.25 fold enrichment (6-mer frequency, TF over GST control)"
same,binding signal,ELK1,"1.26 fold enrichment (6-mer frequency, TF over GST control)"
same,binding signal,GABPA,"1.32 fold enrichment (6-mer frequency, TF over GST control)"
same,binding signal,ERG,"1.25 fold enrichment (6-mer frequency, TF over GST control)"
same,binding signal,ELF1,"1.38 fold enrichment (6-mer frequency, TF over GST control)"
same,binding signal,EHF,"1.36 fold enrichment (6-mer frequency, TF over GST control)"
same,binding signal,SPI1,"1.09 fold enrichment (6-mer frequency, TF over GST control)"
same,binding signal,SPIB,"1.22 fold enrichment (6-mer frequency, TF over GST control)"
same,binding signal,ELK3,"1.26 fold enrichment (6-mer frequency, TF over GST control)"
same,binding signal,FEV,"1.25 fold enrichment (6-mer frequency, TF over GST control)"
same,binding signal,ETV5,"1.3 fold enrichment (6-mer frequency, TF over GST control)"
same,binding signal,HSF1,"2.39 fold enrichment (6-mer frequency, TF over GST control)"
same,binding signal,SPIC,"1.37 fold enrichment (6-mer frequency, TF over GST control)"
same,binding signal,ELF4,"1.32 fold enrichment (6-mer frequency, TF over GST control)"
same,binding signal,ELK4,"1.31 fold enrichment (6-mer frequency, TF over GST control)"
same,binding signal,ETV2,"1.12 fold enrichment (6-mer frequency, TF over GST control)"
same,binding signal,ELF3,"1.1 fold enrichment (6-mer frequency, TF over GST control)"
same,binding signal,CRX,"1.46 fold enrichment (6-mer frequency, TF over GST control)"
same,binding signal,ETV1,"1.16 fold enrichment (6-mer frequency, TF over GST control)"
